Assay outcomes deposited in PubChem by National Center for Advancing Translational Sciences (NCATS).
Gal4-VP16 FLuc: counter-screen for ROR gamma inhibitors: Gal4-VP16 reporter; Potency, µM (titrated, usually from 53.6 µM), usual class: inhibitors; Drosophila S2 Gal4-VP16 UAS-luciferase, luminescence, 20 h; hit rate 3.5% among 310,000; AID 2546;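 note: Gal4-VP16 expression switched on by copper sulfate through the metallothionein promoter; nearly all actives have a fitted effect of over 50% in size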
KinaseGlo FLuc: counter-screen: inhibitors of Kinase-Glo firefly luciferase; Kinase-Glo luciferase, ATP luminescence, 8 min; Potency, µM (series often up to 38.3 µM), actives largely listed as inhibitors; hit rate 0.28% among 200,000; AID 1379; note: nearly all actives have a fitted effect of over 60% in size
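Compound is pinned into ATP-containing buffer (10 uM ATP, imidazole pH 7.2, 7 mM MgCl2). Kinase-Glo luciferase reagent is then added. Light output is recorded following an 8-min room-temperature incubation.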
RORgamma inh: inhibitors of mouse ROR gamma transcriptional activity | Drosophila S2 Gal4-RORgamma UAS-luciferase reporter, 20 h | P51450 | Potency, µM (series often up to 53.6 µM), actives largely listed as inhibitors | hit rate 5.4% among 310,000; note: nearly all actives have a fitted effect of over 60% in size
Target sequence (P51450 whole entry, looked up, the tested form may be a part): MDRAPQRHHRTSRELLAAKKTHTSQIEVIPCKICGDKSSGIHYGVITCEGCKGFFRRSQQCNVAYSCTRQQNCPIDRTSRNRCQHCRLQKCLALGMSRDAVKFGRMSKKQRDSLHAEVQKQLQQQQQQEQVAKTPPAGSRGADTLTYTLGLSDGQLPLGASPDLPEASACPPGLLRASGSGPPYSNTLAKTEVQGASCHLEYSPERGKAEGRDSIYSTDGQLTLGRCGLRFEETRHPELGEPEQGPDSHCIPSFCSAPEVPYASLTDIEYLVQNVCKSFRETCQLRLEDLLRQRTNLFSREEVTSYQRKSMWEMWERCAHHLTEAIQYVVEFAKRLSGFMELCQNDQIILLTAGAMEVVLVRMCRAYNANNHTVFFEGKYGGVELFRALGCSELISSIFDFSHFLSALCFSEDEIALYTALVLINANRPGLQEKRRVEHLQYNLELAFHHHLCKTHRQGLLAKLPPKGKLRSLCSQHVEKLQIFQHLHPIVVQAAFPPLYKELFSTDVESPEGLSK
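Luminescence from a UAS-regulated Photinus luciferase reporter in stably transfected Drosophila Schneider cells is measured; decreased signal marks ROR gamma inhibition. Fusion expression is induced by 700 uM copper sulfate for 20 hr.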
Of the large screens only hits and unclear results are named; the others gave an inactive call; ! = a repeat was not active. Sampled rows, rich in hits. Any-hit rate of the full collection: about 6.4%. Calls come from the whole dose curve; as a rule, active = well fitted curve in the direction sought with a large enough effect; inconclusive = small, poorly fitted or top-dose-only effect, or another doubt; inactive = no such curve, though single readings can be large; an effect the other way counts as inactive or inconclusive.

CCN(CC)C(=O)c1ccc(N)cc1	none
Cc1cc(C)n(-c2cc(C(C)(C)C)nc3c(-c4ccccc4)cnn23)n1	none (no result: KinaseGlo FLuc)
Cc1ccc(C#N)c(SCc2nnc(-c3ccc(Cl)cc3)o2)n1	Gal4-VP16 FLuc inconclusive, RORgamma inh 3.55µM
Cc1ccc(C)c(CNS(=O)(=O)c2c(C)[nH]c(C)c2C(=O)N2CCCCC2)c1	none (no result: KinaseGlo FLuc)
Cc1ccc(C(=O)CC(=O)COc2ccc(Cl)cc2)cc1	Gal4-VP16 FLuc 10µM, RORgamma inh 13µM
COc1ccc(NC(=O)C2C3C=CC4(O3)C2C(=O)N(CCCN2CCCC(C)C2)C4C(=O)NC2CCCCC2)cc1 (configuration not stated)	none (no result: KinaseGlo FLuc)
O=C(C1=C(O)C(=O)N(CC2CCCO2)C1c1cccc(O)c1)c1ccco1 (configuration not stated)	none (no result: KinaseGlo FLuc)
O=C(Nc1ccc(-c2nc3ccc(NC(=O)c4cccs4)cc3[nH]2)cc1)c1cccs1	Gal4-VP16 FLuc inconclusive, RORgamma inh 13µM
Cc1c(CCC(=O)NCCCn2ccnc2)c(=O)oc2cc3oc4c(c3cc12)CCCC4	Gal4-VP16 FLuc 16µM, RORgamma inh 1.3µM (no result: KinaseGlo FLuc)
Cc1cc2ccccc2c(=O)[nH]1	none
COc1ccc(C2C(C(=O)c3ccccc3)=C(C)Nc3nc4ccccc4n32)c(OC)c1 (configuration not stated)	RORgamma inh 6.31µM
CC(=O)Nc1ccc(S(=O)(=O)N(C)CC(=O)OCC(=O)N(C)c2ccccc2)cc1	none (no result: KinaseGlo FLuc)
O=C(N/N=C/c1cccc2nccnc12)c1ccncc1	RORgamma inh inconclusive (no result: KinaseGlo FLuc)
N=c1c2c(ncn1CCCO)Oc1ccc3ccccc3c1C2c1ccccc1 (configuration not stated)	none (no result: KinaseGlo FLuc)
O=C(CN(Cc1ccccc1Cl)C(=O)c1csnn1)NCCc1ccccc1	none (no result: KinaseGlo FLuc)
CCOc1ccc(N(CC)C(=O)c2cn(CC)c(=O)c3cc(OC)c(OC)cc23)cc1	none (no result: KinaseGlo FLuc)
N#Cc1cccc(-c2nc3cnc(Oc4cccc(Cl)c4)nc3n(C3CC3)c2=O)c1	RORgamma inh inconclusive (no result: KinaseGlo FLuc)
COc1ccc(/C=C2\SC(=S)N(CCCC(=O)N3CCOCC3)C2=O)cc1OC	none (no result: KinaseGlo FLuc)
Cc1nc2scc(C)n2c(=O)c1S(=O)(=O)Nc1ccc(N2CCOCC2)c(Cl)c1	Gal4-VP16 FLuc 11.2µM (no result: KinaseGlo FLuc)
NCCCC[C@H]1CNC(=S)N1CC1CCCCC1	none (no result: KinaseGlo FLuc)
CCOc1ccc(S(=O)(=O)N2CCCC(C(=O)N3CCN(CC)CC3)C2)cc1Cl (configuration not stated)	none (no result: KinaseGlo FLuc)
O=C(Nc1nccs1)c1cc2c(s1)-c1ccccc1OC2	Gal4-VP16 FLuc 4.5µM, RORgamma inh 5µM
CCCCOc1cc(C[C@@H]2CNC(=O)N2)ccc1OC	none
CCNS(=O)(=O)c1ccc(C)cc1	none (no result: KinaseGlo FLuc)
Cc1ccccc1-n1c(SCc2csc(Nc3ccccc3)n2)nnc1-c1cccnc1	Gal4-VP16 FLuc inconclusive, RORgamma inh inconclusive
COc1ccc(OC)c(Nc2nc(NCCCN(C)C)nc(N)c2[N+](=O)[O-])c1	Gal4-VP16 FLuc 10µM, RORgamma inh 10µM (no result: KinaseGlo FLuc)
NC(=O)CC(NC(=O)Cc1ccc(Cl)cc1)c1ccc(N2CCC(Cc3ccccc3)CC2)c([N+](=O)[O-])c1 (configuration not stated)	none (no result: KinaseGlo FLuc)
CN(Cc1nc2ccccc2c(=O)[nH]1)Cc1nc2ccsc2c(=O)[nH]1	Gal4-VP16 FLuc 5µM, RORgamma inh 0.4µM
CSC1=NC(C(Cl)(Cl)Cl)N=C(c2ccccc2)N1 (configuration not stated)	none
O=C(CC(SCc1ccco1)c1ccc(O)cc1)c1cccs1 (configuration not stated)	RORgamma inh 0.89µM
CCCCCCC(=O)N(O)C1CC(=O)N(Cc2ccccc2)C1=O (configuration not stated)	RORgamma inh 10µM
Cc1ccc(CNC(=O)NCc2ccccc2)cc1	none
O=C(CC(=O)NN=C1CCCCCC1)NCc1cccnc1	none
COc1ccc(NC(=O)N2CCc3ccccc3C2)cc1OC	none (no result: KinaseGlo FLuc)
O=C(c1ccccc1)c1coc2c1C(=O)c1ccccc1C2=O	Gal4-VP16 FLuc inconclusive, RORgamma inh 18µM
Cc1cc(C(=O)N/N=C/c2cccs2)n[nH]1	none
CCCCCCCCC(=O)NCc1cc(OC)c(O)cc1I	none
Cc1cc(C)c(NC(=O)CN2C(=O)NC3(CCCCC3)C2=O)c(C)c1	none
CCC(=O)Nc1ccc(/C(C)=N\NC(=O)c2ccc(OC)cc2)cc1	none
COc1ccc(CNc2nc(-c3ccccc3CN(C)C)nc3ccccc23)c(OC)c1	Gal4-VP16 FLuc inconclusive, RORgamma inh 13µM
COCCCNC(=S)NNC(=O)c1ccc2c(c1)OCO2	none
Cc1ccc(/C=N/NC(=O)C2CC(=O)N(c3ccccc3)C2)s1 (configuration not stated)	none
COc1cc2c(cc1OC)C(c1ccc(-c3cc(Cl)ccc3Cl)o1)=NCC2	none
COc1ccc(NC(=S)NC(=O)c2cncc(Br)c2)c(OC)c1	Gal4-VP16 FLuc inconclusive, RORgamma inh 2.51µM (no result: KinaseGlo FLuc)
O=C(CNC(=O)c1ccccc1)N/N=C/c1cc(Br)ccc1O	Gal4-VP16 FLuc 7.1µM, RORgamma inh 2.5µM
CN(CC(=O)Nc1ncn[nH]1)S(=O)(=O)c1ccc(Br)cc1	none (no result: KinaseGlo FLuc)
C=CCN1C=C2C(=O)C(C)(OC(=O)c3ccco3)C(=O)C(C=C)=C2C=C1C1CC1 (configuration not stated)	none (no result: Gal4-VP16 FLuc, RORgamma inh)
CCN(CC(=O)NC(=O)NCc1ccco1)Cc1nc2ccccc2c(=O)[nH]1	Gal4-VP16 FLuc 1.1µM, RORgamma inh 0.56µM
O=[N+]([O-])c1ccc(NNS(=O)(=O)c2cc(Cl)ccc2Cl)nc1	Gal4-VP16 FLuc inconclusive, RORgamma inh 13µM (no result: KinaseGlo FLuc)
COc1ccc(C(=O)NC(=S)N2CCNC(=O)C2)cc1Br	Gal4-VP16 FLuc inconclusive, RORgamma inh 15.8µM
OCC1CCCCN1C(=S)Nc1cccc(Cl)c1 (configuration not stated)	none
CC(=O)Nc1nc(=S)n(-c2ccccc2)[nH]1	RORgamma inh inconclusive (no result: KinaseGlo FLuc)
Cc1ccc(-n2[nH]c(C)c(/C=N/Nc3ccc([N+](=O)[O-])cc3[N+](=O)[O-])c2=O)cc1C	Gal4-VP16 FLuc inconclusive, KinaseGlo FLuc inconclusive
Cc1nn2c(NCCN(C)C)c3c(nc2c1-c1ccccc1)CCCC3	Gal4-VP16 FLuc 0.447µM, RORgamma inh inconclusive (no result: KinaseGlo FLuc)
NCC1O[C@@H](OC2C(N)C[C@H](N)[C@@H](O[C@H]3OC(CO)C(O)C(N)C3O)C2O)C(N)C(O)C1O (some centres not stated)	none
COc1ccccc1-c1nc(NCc2ccccc2)c2ccccc2n1	Gal4-VP16 FLuc inconclusive, RORgamma inh 35µM
COc1ccc(OC)c(S(=O)(=O)N2CCC(C(=O)NC3CCCC3)CC2)c1	none (no result: KinaseGlo FLuc)
Cc1nc(-c2coc3cc(O)c(C)cc3c2=O)cs1	Gal4-VP16 FLuc inconclusive, KinaseGlo FLuc inconclusive
COC(=O)CSc1[nH]c2ccc(F)cc2c1[N+](=O)[O-]	none (no result: KinaseGlo FLuc)
COC(=O)N1C(/C=C/c2ccc3c(c2)OCO3)=Cc2ccccc2C1CC(C)=O (configuration not stated)	none (no result: Gal4-VP16 FLuc, RORgamma inh)
Cc1cc(CC(C)C)n(-c2nc3ccccc3c(=O)n2OCC(N)=O)n1	Gal4-VP16 FLuc 5.62µM, RORgamma inh 2.24µM
O=C(NCC1CC1)Nc1cccc(Cl)c1	none (no result: KinaseGlo FLuc)
CCCn1c(NC(=O)C2COc3ccccc3O2)nc2ccccc21 (configuration not stated)	Gal4-VP16 FLuc 1.4µM, RORgamma inh 1.4µM
CCCCCC(=O)N(O)C1CC(=O)N(c2ccccc2)C1=O (configuration not stated)	Gal4-VP16 FLuc 7.1µM, RORgamma inh 16µM
Cc1ccccc1Cn1c(O)c(N=NC(=S)Nc2ccccc2F)c2ccccc21	Gal4-VP16 FLuc inconclusive, RORgamma inh 2.51µM
CC(=O)Nc1ccc2nc(-c3ccncc3)[nH]c2c1	none
Cc1ccc(Cc2cnc(NC(=O)c3cccs3)s2)cc1	Gal4-VP16 FLuc 8.9µM, RORgamma inh 3.5µM
Cc1cc(-c2nnc(CCC(=O)NC(Cc3ccccc3)c3ccccc3)o2)no1 (configuration not stated)	none
